The source of these data is PubChem BioAssay AID652042 (Broad Institute, 2013).

The whole screen tested about 1,100 compounds, of which about 350 (32%) were called active. The rule behind the calls is not given here. The list is a sample of the results. Results with a measured potency or affinity are listed apart.

The nature of this experiment: viability loss in CEM21 cells – cell-based, CellTiter-Glo luminescence, cherry-picked, cytotoxicity control for viral fusion inhibitor project, dose response (AID 652042). Particulars: CellTiter-Glo ATP luminescence, 24 h; series mostly up to 35 µM.
Consider `O=C1c2cccnc2C(Nc2ccc(S(=O)(=O)N3CCCCC3)cc2)N1Cc1ccccc1` (stereo unspecified), for which the activity change, negative = cytotoxicity entry was “inactive”. As for `CCc1ccc(C(=O)CN2C(=O)NC(C)(c3ccc(C)cc3)C2=O)cc1` (stereo unspecified), the activity change, negative = cytotoxicity result was “inactive”. Regarding `Nc1ccc(S(=O)(=O)c2ccc(N3CCOCC3)c(N)c2)cc1`, the activity change, negative = cytotoxicity entry is “inactive”.

For the molecule `CN(C)CC(=O)Nc1ccc2c(c1)[C@H]1C[C@H](CC(=O)NCc3cccc(F)c3)O[C@@H](CO)[C@H]1O2`, the activity change, negative = cytotoxicity entry was “inactive”.

In the case of `COc1ccc(OC)c(NC(=O)COc2ccc3c(c2)CCC3)c1`, the activity change, negative = cytotoxicity result was “inactive”. Take `Cc1ccc(C(C(=O)NC(C)(C)C)N(Cc2cccs2)C(=O)c2csnn2)cc1` (stereo unspecified): the activity change, negative = cytotoxicity entry is “inactive”. `O=C(C[C@@H]1C[C@@H]2c3cc(NC(=O)C4CCC4)ccc3O[C@@H]2[C@@H](CO)O1)NCc1ccc2c(c1)OCO2`: the activity change, negative = cytotoxicity entry is “inactive”. For the molecule `O=C(C[C@H]1C[C@@H]2c3cc(NS(=O)(=O)c4ccc(F)cc4)ccc3O[C@@H]2[C@H](CO)O1)NCCc1ccccc1`, the activity change, negative = cytotoxicity result was “inactive”. The entry for `COCCNC(=O)C[C@@H]1C[C@H]2c3cc(N(C)C)ccc3O[C@H]2[C@@H](CO)O1` is “inactive”; for `O=C(C[C@H]1C[C@H]2c3cc(NC(=O)C4CCC4)ccc3O[C@H]2[C@H](CO)O1)NCc1ccc2c(c1)OCO2` it is “inactive”. As for `O=C(C[C@@H]1C[C@H]2c3cc(NC(=O)C4CCOCC4)ccc3O[C@H]2[C@@H](CO)O1)NCc1ccccc1`, the activity change, negative = cytotoxicity result was “inactive”. For the molecule `O=C(C[C@H]1C[C@H]2c3cc(NS(=O)(=O)c4ccc(F)cc4)ccc3O[C@H]2[C@@H](CO)O1)NCc1ccccc1F`, the activity change, negative = cytotoxicity entry was “inactive”. Turning to `CCOC(=O)[C@H]1[C@H]2COc3ccccc3[C@@H]2N2C(=O)c3c(C)cc(C)cc3NC(=O)[C@@]12C`, the activity change, negative = cytotoxicity entry was “inactive”. For the molecule `O=C(C[C@@H]1C[C@@H]2c3cc(NC(=O)C4CCOCC4)ccc3O[C@@H]2[C@H](CO)O1)NCc1ccccc1F`, the activity change, negative = cytotoxicity result was “inactive”. On to `Cc1ccc(S(=O)(=O)N(C)c2ccc(C(=O)N3CCN(Cc4ccc5c(c4)OCO5)CC3)cc2)cc1`, for which the activity change, negative = cytotoxicity result is “inactive”.

Take `CCC1(c2ccccc2)NC(=O)N(CC(=O)Nc2cc(S(=O)(=O)N3CCCCC3)ccc2OC(C)C)C1=O` (stereo unspecified): the activity change, negative = cytotoxicity result is “inactive”. Regarding `c1ccc2c(c1)OCC(c1csc3ncnc(N4CCOCC4)c13)O2` (stereo unspecified), the activity change, negative = cytotoxicity entry is “inactive”. Consider `COc1ccc([C@@H]2[C@@H]3C(=O)N(C(C)(C)C)C(=O)[C@@H]3[C@]3(CC(C)C)C(=O)N(c4ccccc4)C(=O)N23)cc1`, for which the activity change, negative = cytotoxicity entry is “inactive”. Turning to `CCS(=O)(=O)N[C@H]1CC[C@@H](CC(=O)NCc2ccc(Cl)cc2)O[C@@H]1CO`, the activity change, negative = cytotoxicity entry is “inactive”. As for `CC12CC3CC(C)(C1)CC(C(=O)NCc1ccncc1)(C3)C2`, the activity change, negative = cytotoxicity entry was “inactive”. As to `CCc1ccc([C@H]2[C@@H]3C(=O)C[C@@H]4C(=O)N(Cc5ccccc5)C(=O)[C@@H]4[C@@H]3CN2S(=O)(=O)c2ccc(C)cc2)cc1`, the activity change, negative = cytotoxicity result is “inactive”.
